# KDM4E inh = qHTS Assay for Inhibitors of Human Jumonji Domain Containing 2E (JMJD2E); Lysine-specific demethylase 4E (Homo sapiens), B2RXH2; JMJD2E catalytic domain, FDH-coupled NADH fluorescence (FDH is formaldehyde dehydrogenase); Potency, µM (doses to about 57.1 µM), hits mostly inhibitors; 1.6% of 230,000 active; active = well fitted inhibition curve with a large enough effect, not every such curve was filed as active; inconclusive = small, poorly fitted or top-dose-only effect, or another doubt; inactive = no such curve, though single readings can be large or run the other way; note: nearly all actives have a fitted effect of over 50% in size
# HTT cytoprotect = qHTS Multiplex Assay to Identify Dual Action Probes in a Cell Model of Huntington: Cytoprotection (ATP). AID 1471, 2008. PC12 HTT-Q103 induced, cytoprotection, ATP luminescence, 40 h. Potency, µM (doses to about 56.4 µM), most hits filed as activators. 0.14% of 230,000 active; note: nearly all actives have a fitted effect of over 45% in size
#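 ATP quantification (ATPlite) reports survival of PC12 cells in which tebufenozide, 100 nM final, switches on Htt exon 1 with 103 glutamines linked to GFP; compounds are titrated.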
# HttQ103 aggreg = qHTS Multiplex Assay to Identify Dual Action Probes in a Cell Model of Huntington: Aggregate Formation (GFP) | PC12 HttQ103-GFP aggregates, Acumen cytometry, 40 h | Potency, µM (highest dose often 46.1 µM), actives largely listed as inhibitors | 1.1% of 220,000 active | AID 1688, 2009; note: nearly all actives have a fitted effect of over 60% in size
#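 Aggregate formation scored by laser-scanning cytometer (488 excitation, 500–530 emission) in lysed PC12 cells expressing Q103-GFP after 100 nM tebufenozide induction; library tested in dose series, with ATPLite reagent added in the multiplex.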
# L3MBTL1 inh = qHTS Assay for the Inhibitors of L3MBTL1 | 0.66% of 230,000 active | Lethal(3)malignant brain tumor-like protein 1 (Homo sapiens), Q9Y468 | Potency, µM (series often up to 57.1 µM), usual class: inhibitors | AID 485360, 2010 | AlphaScreen L3MBTL1–H3K9me1 peptide binding; note: nearly all actives have a fitted effect of over 60% in size
# Target sequence (Q9Y468 whole entry, looked up): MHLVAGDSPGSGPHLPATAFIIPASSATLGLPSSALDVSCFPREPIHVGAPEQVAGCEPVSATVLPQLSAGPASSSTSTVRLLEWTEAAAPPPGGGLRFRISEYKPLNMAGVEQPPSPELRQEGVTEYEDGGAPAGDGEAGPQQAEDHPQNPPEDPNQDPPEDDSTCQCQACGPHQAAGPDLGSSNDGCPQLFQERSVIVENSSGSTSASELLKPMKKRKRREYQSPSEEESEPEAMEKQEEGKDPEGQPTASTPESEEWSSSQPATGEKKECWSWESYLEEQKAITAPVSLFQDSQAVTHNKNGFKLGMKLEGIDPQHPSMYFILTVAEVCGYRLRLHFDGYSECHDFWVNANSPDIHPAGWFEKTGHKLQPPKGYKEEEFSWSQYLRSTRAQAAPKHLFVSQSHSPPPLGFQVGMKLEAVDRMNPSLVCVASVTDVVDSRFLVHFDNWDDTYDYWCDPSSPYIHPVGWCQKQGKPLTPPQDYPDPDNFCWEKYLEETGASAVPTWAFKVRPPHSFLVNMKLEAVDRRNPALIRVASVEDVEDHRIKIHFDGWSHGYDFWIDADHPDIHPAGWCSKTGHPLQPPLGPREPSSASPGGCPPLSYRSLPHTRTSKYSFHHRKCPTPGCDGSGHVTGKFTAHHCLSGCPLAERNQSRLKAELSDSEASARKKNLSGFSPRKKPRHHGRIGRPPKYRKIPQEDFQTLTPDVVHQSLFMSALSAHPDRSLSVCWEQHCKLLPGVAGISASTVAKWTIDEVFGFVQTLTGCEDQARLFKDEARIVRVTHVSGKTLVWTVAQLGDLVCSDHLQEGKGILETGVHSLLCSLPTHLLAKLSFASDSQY
#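 L3MBTL1 (50 nM) pre-complexed 30 min with biotinylated H3(1-15)K9me1 peptide (75 nM), then compounds added for 30 min at room temperature; AlphaScreen streptavidin donor/nickel chelate acceptor beads (10 ug/mL final) read after 30 min dark incubation.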
# Numbers stand for hits; - = inactive; ? = inconclusive; . = not tested or not shown; ! = repeats disagree; [ ] = another dose, or the depositor's remark. A selection: hits, their analogues and other compounds. The true share with any hit is near 1.8%. Unless noted, calls come from the whole dose curve; as a rule, active = well fitted curve in the direction sought with a large enough effect; inconclusive = small, poorly fitted or top-dose-only effect, or another doubt; inactive = no such curve, though single readings can be large; an effect the other way counts as inactive or inconclusive.
SMILES,KDM4E inh,HTT cytoprotect,HttQ103 aggreg,L3MBTL1 inh
COC(=O)C1=C(O)/C(=C\c2ccc(CNC(=O)C(=O)Nc3ccc(C)cc3)o2)N=C1C,-,-,-,7.9µM
CCOC(=O)c1ccc(NC(=O)CC2Sc3ncnn3C2=O)cc1 (stereo not drawn),1.78µM,-[10 µM],-,-
Cn1c(SCC(=O)N/N=C/c2ccc([N+](=O)[O-])s2)nnc1-c1ccccc1,-,-[10 µM],?,-
O=C(O)c1cccnc1Cl,-,-[10 µM],-,-
CCCSc1nsc(NC(=O)CC)n1,?,-[10 µM],-[9.22 µM],-
CCCCCCCCCCCCCCCCCCNC(=O)OCC(COP(=O)([O-])OCC[n+]1ccsc1)OC (stereo not drawn),-,.,.,.
C=CCn1c(NC(C)c2cc(Cl)ccc2O)nc2ccccc21 (stereo not drawn),-,-,11.2µM,-
CC(=O)c1ccc(OC2C(O)COC2/C=C/c2ccc(Cl)cc2)cc1 (stereo not drawn),.,-[10 µM],.,.
Cc1cc(C(=O)COc2cccc(-n3cnnn3)c2)c(C)n1-c1ccccc1,-,-,11µM,-
CC(=O)n1cc([C@@H]2C=C(C(=O)N3CCN(Cc4ccccc4)CC3)O[C@H](OCc3ccc(CO)cc3)C2)c2ccccc21,20µM,-[10 µM],-[9.22 µM],-
NC(=O)[C@@H]1CCCN1C(=O)[C@H](Cc1cnc[nH]1)NC(=O)[C@@H]1CCC(=O)N1,.,-,-,.
CCCCCCCCCCCCCCCCn1cc[n+](C)c1,-,-[10 µM],13µM!,-
Cc1ccc(-n2nnnc2SCn2nnc3ccccc3c2=O)c(C)c1,-,-,8.9µM,.
CCOC(=O)/C=C(\C)Sc1cc(=O)oc2ccccc12,-,-[10 µM],-,-
COc1ccc2c(c1)[n+]([O-])c(/C(C)=N/NC(N)=S)c(C)[n+]2[O-],.,-[10 µM],.,.
CCc1nc(Nc2ccc(N3CCN(C(C)=O)CC3)cc2)c2oc3ccccc3c2n1,?,-,?,-
COc1ccc2c(c1OC)C(=O)O[C@H]2C1c2c(cc3c(c2OC)OCO3)CCN1C (stereo partly drawn),-,-[1.9 µM],.,.
CCCn1c(-c2ccc(F)cc2)nc2c(NCCN(CC)CC)nc(C)nc21,?,-,.,.
CC1(C)COC(c2cc([N+](=O)[O-])ccc2Cl)=N1,-,-,-,.
O=C1NC(=S)S/C1=C/c1ccc(N2CCOCC2)o1,-,.,-,32µM
Cc1cc(/C=N/n2cnnc2)c(C)n1-c1ccc(OCc2ccc(Cl)cc2Cl)cc1,?,-,6.3µM,.
CC(C)(C)c1nc(NC(=O)Nc2ccccc2)sc1Br,-,-,11.2µM,-[11.4 µM]
C/C=C/OC(=O)NC(c1ccccc1)[C@]1(C(C)=O)CCCC1=O (stereo partly drawn),.,-[10 µM],.,.
CCN1CCN(C(=O)Nc2ccccc2OC)CC1,-,-[10 µM],-,39.8µM
CCOc1ccc(C2C(C(=O)Nc3ccccc3)=C(C)N=c3s/c(=C/c4cccc(OCC(=O)O)c4)c(=O)n32)cc1 (stereo not drawn),-,-[10 µM],-[9.22 µM],35.5µM
SMILES,KDM4E inh,HTT cytoprotect,HttQ103 aggreg,L3MBTL1 inh
O=S1(=O)C=C(Sc2nc3ccccc3s2)c2ccccc21,?,2µM,4.5µM,.
CCOC(=O)[C@@H](N)CS,.,-,-,.
Cc1nc2c(Br)cc(Br)cc2cc1O,-,-,11µM,.
Cc1c(C=O)c(Cl)n(C)c(=O)c1C#N,20µM,-,-,-
Cc1cccc(NC(=O)CN2C(=O)N/C(=C/c3cc(C)n(C)c3C)C2=O)c1,32µM,-,-,-
CCC(C)c1ccc(O[C@@H]2O[C@H](CO)[C@@H](O)[C@H](O)[C@H]2NC(C)=O)cc1 (stereo partly drawn),-,-,.,.
COCCn1c(=O)c(-c2cccs2)nc2cnc(Oc3ccc(OC)cc3)nc21,.,-,.,.
N#Cc1ccc(NC(=O)Cn2c3[n+](c4ccc(C(F)(F)F)cc42)CCCCC3)cc1,25µM,-,-,-[11.4 µM]
CC(C)(C)OC(=O)NCCCC1=CC2=CC(=O)C(C)(OC(=O)c3cnc4ccccc4n3)C(=O)C2=CO1 (stereo not drawn),-,-,.,.
O=C1c2ccccc2C(=O)C1c1ccc(Cl)cc1,.,-,-,.
COc1ccc2c(c1)[nH]c1c(N3CCSCC3)ncnc12,?,-[10 µM],-[9.22 µM],-
CCN(CC)CCCC(C)n1c(-c2ccccc2)nc2c(N3CCOCC3)nc(C)nc21 (stereo not drawn),?,-,.,.
CCCCCCCC/C=C\CCCCCCCC(=O)NCCc1ccc(O)c(O)c1,20µM!,-,.,-
COc1cc2c(cc1OC)C1(Nc3c-2c(C)nn3-c2ccccc2)C(=O)Nc2ccccc21 (stereo not drawn),?,3.5µM,-,.
Cc1cc(C(=O)N/N=C/c2cccc([N+](=O)[O-])c2O)n[nH]1,13µM,-[10 µM],?,?
c1ccc(C2=Nn3c(nnc3-c3ccncc3)SC2)cc1,-,25µM,10µM,-
CCOC(=O)CCCSc1nnc(CCCCCN2C(=O)c3cccc4cccc(c34)C2=O)o1,-,2.5µM,?,-
CCCCNc1nc(C)nc2c1nc(-c1ccccc1)n2CCCN(C)C,?,-,.,.
COC(=O)[C@H](Cc1ccccc1)NC(=O)C/C=C\[C@@H](C)[C@@H](CO)OC,.,-[10 µM],.,.
Oc1ccc2ccccc2c1C1Nc2cccc3cccc(c23)N1,28µM,-,?,.
CC(C(=O)O)N1C(=O)/C(=C/c2cccn2C)SC1=S (stereo not drawn),-,-[10 µM],-,-
O=C(CNC1CCCC1)Nc1ccc(N2CCCCCC2)cc1,8.91µM,-[10 µM],-,-
CCOC(=O)Cc1csc(-n2sc3ccccc3c2=O)n1,10µM,-[10 µM],-,.
O=C(O)c1cccnc1C(=O)O,2µM,-,.,?
CCCCC/C=C\C\C=C/C=C/C=C/[C@@H](SCC(N)C(=O)O)[C@@H](O)CCCC(=O)O (stereo partly drawn),-,?,.,.
SMILES,KDM4E inh,HTT cytoprotect,HttQ103 aggreg,L3MBTL1 inh
CCCCC/C=C\C/C=C\C/C=C\CCCCCCC(=O)O[C@H](COCCCCCCCCCCCCCCCC)COP(=O)([O-])OCC[N+](C)(C)C,-,-,.,.
COc1ccc(/C=C/N(CCc2ccc(OC)c(OC)c2)C(C)=O)cc1,.,-[10 µM],.,.
Oc1ccc(-c2nc3ccc4ccccc4c3c3c2CCC3)cc1O,25µM,-[10 µM],?,-
O=C(CC1Sc2ncnn2C1=O)Nc1ccc(Cl)cc1 (stereo not drawn),1.58µM,.,-,-
C/C1=C2/[N-]C(C(CC(N)=O)[C@@]2(C)CCC(=O)NCC(C)OP(=O)([O-])O[C@H]2[C@@H](O)[C@@H](n3cnc4cc(C)c(C)cc43)O[C@@H]2CO)[C@]2(C)N=C(/C(C)=C3N=C(/C=C4N=C1C(CCC(N)=O)C\4(C)C)[C@@H](CCC(N)=O)[C@]\3(C)CC(N)=O)[C@@H](CCC(N)=O)[C@]2(C)CC(N)=O.CC(=O)O.[Co] (stereo partly drawn),.,-,-,.
Cn1cccc1/C=C1/SC(=S)N(CC(=O)O)C1=O,22µM,-,-,.
COc1cccc([C@@H]2Oc3ccc(Br)cc3C(=O)[C@H]2OC(=O)Nc2ccc(OC(F)F)cc2)c1,-,.,.,.
O=c1c(-c2cccs2)nc2cnc(Oc3cccc(Cl)c3)nc2n1C[C@H]1CCCO1,.,-,.,.
CCCCCCOc1ccc(C(=O)n2cnc(N)n2)cc1,-,13µM,.,.
CNc1ccnc(-c2ccccc2C)n1,.,-,.,.
Nc1ncnc2c1nc(Br)n2[C@H]1O[C@H]2COP(=O)(O)O[C@H]2[C@@H]1O,?,-,.,.
